This is an account of results in PubChem BioAssay AID1508601 (ICCB-Longwood Screening Facility, Harvard Medical School, 2020).

Assay [1] is described as follows: nuclear p53 accumulation, HPV+ cells – imaging, p53-positive nuclei imaging, 24 h, 48 h (AID 1508601). As to conditions: 24/48 h.
Assay [2] has as its target Cellular tumor antigen p53 (Homo sapiens) (UniProt P04637). The description is as above. As to conditions: 24/48 h, stronger effect = higher value.
Where [3] appears, read: measured here: cell number at 24 h, concentration not given here.
Setting [4] is: measured here: cell number at 48 h, concentration not given here.
[5] abbreviates: measured here: p53 positive nuclei at 24 h, concentration not given here.
Setting [6] is: measured here: cell number at 24 h, Library stock concentration: 3.33 mM.
The mark [7] stands for this setting: measured here: cell number at 48 h, Library stock concentration: 3.33 mM.
The mark [8] stands for this setting: Library stock concentration: 3.33 mM.
Setting [9] is: measured here: p53 positive nuclei at 24 h, Library stock concentration: 3.33 mM.
Where [10] appears, read: measured here: cell number at 24 h, Library stock concentration: 10 mM.
The mark [11] stands for this setting: measured here: cell number at 48 h, Library stock concentration: 10 mM.
[12] abbreviates: Library stock concentration: 10 mM.
The mark [13] stands for this setting: measured here: p53 positive nuclei at 24 h, Library stock concentration: 10 mM.
Where [14] appears, read: measured here: cell number at 24 h, Library stock concentration: 46 uM.
[15] abbreviates: measured here: cell number at 24 h, Library stock concentration: 278 uM.
Where [16] appears, read: measured here: cell number at 24 h, Library stock concentration: 1.67 mM.
Where [17] appears, read: measured here: cell number at 48 h, Library stock concentration: 46 uM.
Where [18] appears, read: measured here: cell number at 48 h, Library stock concentration: 278 uM.
The mark [19] stands for this setting: measured here: cell number at 48 h, Library stock concentration: 1.67 mM.
The mark [20] stands for this setting: Library stock concentration: 46 uM.
Where [21] appears, read: Library stock concentration: 278 uM.
Where [22] appears, read: Library stock concentration: 1.67 mM.
Where [23] appears, read: measured here: p53 positive nuclei at 24 h, Library stock concentration: 46 uM.
Where [24] appears, read: measured here: p53 positive nuclei at 24 h, Library stock concentration: 278 uM.
Setting [25] is: measured here: p53 positive nuclei at 24 h, Library stock concentration: 1.67 mM.

Each structure is given as a SMILES string. Values joined by “and” are separate entries in the source; they are usually repeats but may differ in a detail not shown here. Identical values can stand only once. Hit rate of the full screen: of about 5,700 compounds, about 85 (1%) were called active. No stated cut-off is given here; in the data, active means p53-positive nuclei above about 36% (passing the limit was not always enough); inactive means the rest. For the sample, actives were picked, then their nearest neighbours and some compounds at random.

Cellular tumor antigen p53 (Homo sapiens), sequence (P04637 whole entry, looked up): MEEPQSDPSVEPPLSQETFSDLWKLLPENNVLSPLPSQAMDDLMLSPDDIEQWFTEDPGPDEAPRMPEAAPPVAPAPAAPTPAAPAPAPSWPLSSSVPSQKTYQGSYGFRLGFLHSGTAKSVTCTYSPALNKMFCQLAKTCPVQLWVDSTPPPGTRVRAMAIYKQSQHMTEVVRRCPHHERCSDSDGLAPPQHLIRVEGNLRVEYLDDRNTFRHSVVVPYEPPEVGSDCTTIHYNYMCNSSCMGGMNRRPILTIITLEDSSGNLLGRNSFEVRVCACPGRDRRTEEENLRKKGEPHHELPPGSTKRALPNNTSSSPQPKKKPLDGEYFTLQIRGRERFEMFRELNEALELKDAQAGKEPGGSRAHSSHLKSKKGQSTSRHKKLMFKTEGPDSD

Regarding `C[C@H]1O[C@@H](O[C@H]2[C@@H](O)C[C@H](O[C@H]3[C@@H](O)C[C@H](O[C@H]4CC[C@]5(C)C6CC[C@]7(C)[C@@H](C8=CC(=O)OC8)CC[C@]7(O)C6CC[C@@H]5C4)O[C@@H]3C)O[C@@H]2C)C[C@H](O)[C@@H]1O` (stereo partly drawn), the nuclei count, normalised in assay [1] (setting [3]) amounted to 49%; in assay [1] (setting [4]), 31%. Moreover, the p53-positive nuclei, normalised in assay [2] (concentration not given here) was 16.9% (inactive); in assay [2] (setting [5]), 3.09%.

Take `CC(C)OC(=O)CCC/C=C\C[C@@H]1[C@@H](/C=C/[C@@H](O)CCc2ccccc2)[C@H](O)C[C@@H]1O`: the nuclei count, normalised was found to be 106% in assay [1] (setting [3]) and 105% in assay [1] (setting [4]). Moreover, the p53-positive nuclei, normalised in assay [2] (concentration not given here) was 0.0477% (inactive); in assay [2] (setting [5]), -0.0131%.

As to `CCN(CC)C(=O)[C@]1(c2ccccc2)CC1CN` (stereo partly drawn), the nuclei count, normalised in assay [1] (setting [6]) was 107%; in assay [1] (setting [7]), 99.9%. Also, the p53-positive nuclei, normalised in assay [2] (setting [8]) was -0.0572% (inactive); in assay [2] (setting [9]), -0.236%.

Turning to `COc1cccc(CN2CCN(c3ccc4cccc(OC)c4n3)CC2)c1`, the nuclei count, normalised came to 109% in assay [1] (setting [3]) and 114% in assay [1] (setting [4]). The p53-positive nuclei, normalised is 0.13% (inactive) in assay [2] (concentration not given here) and 0.279% in assay [2] (setting [5]).

Take `O=C(O)CCC/C=C\C[C@@H]1[C@@H](/C=C/[C@H](O)CCc2ccccc2)[C@H](O)C[C@@H]1O`: the nuclei count, normalised in assay [1] (setting [3]) amounted to 107%; in assay [1] (setting [4]), 108%. Moreover, the results for the p53-positive nuclei, normalised in assay [2] (concentration not given here) and in assay [2] (setting [5]) were -0.104% (inactive) and -0.0183%, respectively.

In the case of `O=C(O)CCCC=CCC1C(O)CC(O)C1C=CC(O)COc1cccc(Cl)c1` (stereo not drawn), the nuclei count, normalised is 91.3% in assay [1] (measured here: cell number at 24 h, Library stock concentration: 80 uM); 83% in assay [1] (measured here: cell number at 24 h, Library stock concentration: 400 uM); 71% in assay [1] (measured here: cell number at 24 h, Library stock concentration: 2 mM); 62.6% in assay [1] (setting [10]); 91.4% in assay [1] (measured here: cell number at 48 h, Library stock concentration: 80 uM); 86.3% in assay [1] (measured here: cell number at 48 h, Library stock concentration: 400 uM). Moreover, the nuclei count, normalised in assay [1] (measured here: cell number at 48 h, Library stock concentration: 2 mM) turned out to be 76.4%; in assay [1] (setting [11]), 62.3%. The p53-positive nuclei, normalised is -0.163% (inactive) in assay [2] (Library stock concentration: 80 uM); -0.108% (inactive) in assay [2] (Library stock concentration: 400 uM); 0.08% (inactive) in assay [2] (Library stock concentration: 2 mM); 0.269% (inactive) in assay [2] (setting [12]); 0.18% in assay [2] (measured here: p53 positive nuclei at 24 h, Library stock concentration: 80 uM); 0.0351% in assay [2] (measured here: p53 positive nuclei at 24 h, Library stock concentration: 400 uM). For the same compound, the p53-positive nuclei, normalised was 0.0627% in assay [2] (measured here: p53 positive nuclei at 24 h, Library stock concentration: 2 mM) and -0.0194% in assay [2] (setting [13]).

On to `COC1=C2CC(C)CC(OC)C(O)C(C)C=C(C)C(OC(N)=O)C(OC)C=CC=C(C)C(=O)NC(=CC1=O)C2=O` (stereo not drawn), for which the nuclei count, normalised in assay [1] (setting [6]) is 40.1%; in assay [1] (setting [7]) it was 28.1%. The p53-positive nuclei, normalised in assay [2] (setting [8]) was -0.0882% (inactive); in assay [2] (setting [9]), -0.356%.

For the compound `CCCCCN=C(N)N/N=C/c1c[nH]c2ccc(OC)cc12`, the nuclei count, normalised in assay [1] (setting [3]) was 107%; in assay [1] (setting [4]), 112% and 109%. Moreover, the p53-positive nuclei, normalised is -0.135% (inactive) and -0.2% (inactive) in assay [2] (concentration not given here); 0.0257% and -0.191% in assay [2] (setting [5]).

In the case of `CC1C[C@H]2[C@@H]3CCC4=CC(=O)C=C[C@]4(C)[C@@H]3C(=O)C[C@]2(C)[C@]1(O)C(=O)CO` (stereo partly drawn), the nuclei count, normalised was 104% in assay [1] (setting [6]) and 88.5% in assay [1] (setting [7]). Moreover, the p53-positive nuclei, normalised was 1.05% (inactive) in assay [2] (setting [8]) and 1.05% in assay [2] (setting [9]).

For the compound `CN(CCC(Oc1ccc(-c2ccccc2)cc1)c1ccc(F)cc1)CC(=O)O` (stereo not drawn), the nuclei count, normalised in assay [1] (setting [14]) was 112%; in assay [1] (setting [15]) it was 111%; in assay [1] (setting [16]), 107%; in assay [1] (setting [10]), 115%; in assay [1] (setting [17]), 109%; in assay [1] (setting [18]), 113%. The figures for the nuclei count, normalised in assay [1] (setting [19]) and in assay [1] (setting [11]) were 104% and 110%, respectively. The p53-positive nuclei, normalised in assay [2] (setting [20]) was -0.199% (inactive); in assay [2] (setting [21]) it was -0.17% (inactive); in assay [2] (setting [22]), 0.114% (inactive); in assay [2] (setting [12]), -0.129% (inactive); in assay [2] (setting [23]), -0.152%; in assay [2] (setting [24]), -0.0916%. Besides, the p53-positive nuclei, normalised was -0.153% in assay [2] (setting [25]) and -0.0944% in assay [2] (setting [13]).

Turning to `O=C1CC(c2ccc([N+](=O)[O-])cc2)=NN1c1ccccc1`, the nuclei count, normalised in assay [1] (setting [14]) amounted to 114%; in assay [1] (setting [15]), 115%; in assay [1] (setting [16]), 116%; in assay [1] (setting [10]), 117%; in assay [1] (setting [17]) it was 107%; in assay [1] (setting [18]), 109%. For the same compound, the nuclei count, normalised in assay [1] (setting [19]) was found to be 110%; in assay [1] (setting [11]), 106%. The p53-positive nuclei, normalised in assay [2] (setting [20]) was -0.127% (inactive); in assay [2] (setting [21]) it was 0.0933% (inactive); in assay [2] (setting [22]), -0.137% (inactive); in assay [2] (setting [12]), -0.204% (inactive); in assay [2] (setting [23]), -0.0266%; in assay [2] (setting [24]), 0.0349%. Further, the p53-positive nuclei, normalised came to 0.0231% in assay [2] (setting [25]) and 0.0862% in assay [2] (setting [13]).

Consider `CC(O)[C@H]1C(=O)N2C(C(=O)OCOC(=O)C(C)(C)C)=C(SC3CN(C4=NCCS4)C3)C(C)[C@@H]12` (stereo partly drawn), for which the nuclei count, normalised in assay [1] (setting [6]) was 106%; in assay [1] (setting [7]), 101%. Further, the p53-positive nuclei, normalised is -0.0394% (inactive) in assay [2] (setting [8]) and -0.252% in assay [2] (setting [9]).

Consider `CC1(C)SC2C(NC(=O)C(NC(=O)N3CCNC3=O)c3ccccc3)C(=O)N2C1C(=O)O` (stereo not drawn), for which the nuclei count, normalised in assay [1] (setting [6]) amounted to 118%; in assay [1] (setting [7]), 111%. For the same compound, the values for the p53-positive nuclei, normalised in assay [2] (setting [8]) and in assay [2] (setting [9]) were -0.143% (inactive) and -0.242%, respectively.
